NCOA1 inh: inhibits human SRC1 coactivator; HEK293 GAL4-SRC1 luciferase reporter, luminescence; hit rate 0.12% among 360,000; Q15788; inhibition, % at 3.6 µM; AID 588354;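 active means inhibition above the campaign mean plus 3 SD, with each screening campaign given its own cutoff, cut at about 60% in these data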;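 further: 0% = DMSO treated cells and 100% = gossypol at 36 µM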
NR2F2 inh: blocks human COUP-TFII nuclear receptor | HEK293T NGFI-A luciferase reporter, luminescence | inhibition, % at 8.6 µM | hit rate 0.7% among 370,000 | AID 686940;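 active means inhibition above a per-plate cutoff, mean inhibition of test wells between control levels plus 3 SD, cut at about 38% in these data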;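 further: cells cotransfected with COUP-TFII expression vector driving the NGFI-A reporter; 0% = median of COUP-TF2 test wells and 100% = reporter-only cells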
SRC2 inh: inhibits human steroid receptor coactivator 2. Q15596. HEK293 GAL4-SRC2 luciferase reporter, luminescence. inhibition, % at 9 µM. hit rate 0.17% among 370,000. AID 651957;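 active means inhibition above the mean inhibition of all tested compounds plus 3 SD, set per campaign, cut at about 52% in these data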;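 further: 0% = DMSO treated cells and 100% = cells given Gossypol at 36 µM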
Efflux pump inh: antifungal efflux pump inhibition, Nile Red retention. AID 485275. S. cerevisiae Candida pump triplex. inhibition, % at 10 µM. hit rate 0.44% among 330,000;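 active means plate passing quality check with inhibition over a set limit, or well fluorescence over plate mean plus 4 SD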;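 further: Nile Red retained in pooled yeast measured as flow cytometry median fluorescence; 0% = buffer negative control and 100% = Enniatin B positive control; higher means more Nile Red kept so more efflux inhibition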
SRC3 inh: inhibits human SRC3 coactivator | inhibition, % at 3.6 µM | HEK293 GAL4-SRC3 luciferase reporter, luminescence | hit rate 0.17% among 360,000 | Q9Y6Q9;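 active means inhibition above a per-campaign cutoff, the mean of all compounds plus 3 SD, cut at about 60% in these data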;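 further: 0% = DMSO-treated cells and 100% = gossypol-treated cells at 36 µM; higher means less SRC3-driven luciferase light from the GAL4 reporter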
LRH-1 inv ag: inverse agonists of human LRH-1 (NR5A2); O00482; AID 602396; hit rate 0.13% among 360,000; inhibition, % at 3.6 µM; HEK293T StAR-luciferase reporter, LRH-1 transfected, 24 h;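 active means inhibition above the mean inhibition of all tested compounds plus 3 SD, cut at about 73% in these data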;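 further: 0% = DMSO wells and 100% = reporter-only cells lacking LRH-1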
Gal4-VP16 ctr: counter-screen for COUP-TFII antagonists: inhibitors of VP16. shares compounds with NR2F2 inh. HEK293 Gal4-VP16 luciferase reporter, luminescence. inhibition, % at 8.5 µM. hit rate 25% among 2,500. AID 687007; in the data active means inhibition above about 13%
COUP-TFII conf: COUP-TFII (NR2F2) inhibition, confirmation assay. shares compounds with NR2F2 inh. HEK293 NGFI-A luciferase reporter, luminescence. inhibition, % at 8.5 µM. hit rate 45% among 2,500. AID 687008;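 active means mean inhibition over three repeats above a set limit taken from the earlier primary screen, cut at about 38% in these data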;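 further: 100% = cells given the luciferase reporter alone without the COUP-TF2 vector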
The depositor's hits bear a star; / = no result given. Shown are actives, neighbours in structure and some others; about 1.2% of the full set was active somewhere.

SMILES	NCOA1 inh	NR2F2 inh	SRC2 inh	Efflux pump inh	SRC3 inh	LRH-1 inv ag	Gal4-VP16 ctr	COUP-TFII conf
C=CCOc1ccc(CN(C)C(=O)CNC(=O)c2ccc(-c3ccccc3)cc2)cc1	1	47*	12	1	6	22	1	36
Cc1cc(-c2ccc(C(C)C)c(S(=O)(=O)N3CCOc4ccccc43)c2)on1	-6	9	-7	0	5	4	/	/
COc1ccc(NC(=O)CN(C)C(=O)c2cccc(S(=O)(=O)N3CCN(c4ccc(F)cc4)CC3)c2)cc1	-4	46*	24	/	17	14	-2	17
CC1(C)CC(NS(=O)(=O)OCC(Cl)(Cl)Cl)c2cc(C#N)ccc2O1 (centres undefined)	7	-6	-8	0	10	10	/	/
Cc1cc(Br)ccc1NC(=O)CN(C)C(=O)C1CCN(c2ncnc3sc(C)c(C)c23)CC1	20	47*	51	/	31	11	10	37
Cc1c(C(=O)NCc2ccc(Cl)c(Cl)c2)sc(=O)n1Cc1ccc(S(=O)(=O)N(C)C)cc1	5	38*	-2	/	4	12	3	16
CC(=O)Nc1nc2cc3c(cc2s1)OCO3	-60	-22	-43	0	-99	-122	/	/
NC(=O)c1ccc(C2SCC(=O)N2CCc2ccccc2)cc1 (centres undefined)	1	-3	-13	0	9	13	/	/
Cn1c(=O)c2c(nc(NCc3ccc4c(c3)OCO4)n2Cc2ccc(F)cc2)n(C)c1=O	10	7	-15	0	-1	29	/	/
O=C(O)C1C2CCC(C2)C1C(=O)Nc1cccc([N+](=O)[O-])c1 (centres undefined)	-13	-17	-4	0	-16	-10	/	/
O=C(Nc1ccc2nc3n(c(=O)c2c1)CCCCC3)c1c(F)ccc([N+](=O)[O-])c1F	-156	43*	71*	1	0	4	60*	79*
Cc1cccc(-n2ncc3c2CCCC3NC(=O)C2(C(N)=O)CC2)c1C (centres undefined)	28	66*	28	0	30	51	4	52*
Cc1csc2c(N3CCN(S(=O)(=O)c4ccc(Cl)cc4)CC3)ncnc12	10	2	5	0	27	4	/	/
Oc1ccccc1CNc1cnc2ccccc2c1	-68	-18	-27	0	-62	-89	/	/
COc1ccc2c(c1)CCCN2C(=O)C1CCCN(S(=O)(=O)c2ccc(C(C)(C)C)cc2)C1 (centres undefined)	/	48*	36	/	/	/	5	19
CN(CC(=O)Nc1ccc(Cl)cc1)C(=O)c1cccc(S(=O)(=O)N2CCN(Cc3ccccc3)CC2)c1	8	37*	20	0	-7	11	1	5
CC1(C)C2CCC(C2)C1(C)NC(=O)CNCC1CCCCC1 (centres undefined)	17	9	3	0	14	-6	/	/
NNC(=O)CCCNc1ncc(C(F)(F)F)cc1Cl	-4	-4	-13	0	14	-7	/	/
Cc1ccccc1-n1nnnc1SCC(=O)NC1CC1	14	1	-18	0	-14	-9	/	/
CC(C)CNC(=O)COCc1cc(-c2ccc3c(c2)OCO3)on1	-22	-20	-71	0	-47	-26	/	/
O=C(CCC1N=C2c3ccccc3N=C(SCC(=O)NCc3ccco3)N2C1=O)NCc1ccco1 (centres undefined)	-16	-8	9	0	8	-3	/	/

Screening results: PubChem, several laboratories
